# FUS suppressor – rescues growth of FUS-expressing yeast; 390,000 compounds, 0.24% hits; Potency, µM (top dose mostly 76.6 µM), usual class: activators; AID 1347120; S. cerevisiae FUS-expressing, growth rescue, OD600, 24 h;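 also: potency is read from the fitted curve at half-maximal effect; plate controls were DMSO vehicle for no effect and reference control for full effect; nearly all actives have a fitted effect of over 55% in size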
#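 Galactose (2%) drives FUS expression in yeast precultured in raffinose; seeding density OD 0.005. Test compounds incubated 24hr at 30C and 99% humidity before absorbance at 600 nm was measured.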
# LDHA inh – blocks human lactate dehydrogenase A; purified LDHA, NADH/diaphorase-resazurin fluorescence; active compounds read low; 480,000 compounds, 0.15% hits; activity change, % (values are at about 110 or 230 µM); AID 1347041; P00338; in the data active = activity change below about -30%; inconclusive = mostly about -25% to -30%;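 also: plate controls were DMSO wells for no effect and wells without enzyme for full effect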
#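 Remaining NADH was detected by diaphorase (0.133 mg/mL) converting 37 µM resazurin to fluorescent resorufin, read at 0 and 20 minutes. The preceding 5-minute room-temperature reaction used 2 nM LDHA, 0.2 mM sodium pyruvate and 0.06 mM NADH at pH 7.4.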
# IDH1 R132H inh – blocks human mutant IDH1 R132H enzyme. O75874. IDH1-R132H enzyme, NADPH consumption, diaphorase/resazurin fluorescence. 390,000 compounds, 0.093% hits. AID 602179. Potency, µM (series often up to 76.6 µM), inactives show top-dose activity change, negative = inhibition, most hits filed as inhibitors; also: potency is read from the fitted curve at half-maximal effect; % is scaled to controls: 0 for no effect and ±100 for the full control effect; nearly all actives have a fitted effect of over 65% in size
# Target sequence (O75874 whole entry R132H, stated change not applied): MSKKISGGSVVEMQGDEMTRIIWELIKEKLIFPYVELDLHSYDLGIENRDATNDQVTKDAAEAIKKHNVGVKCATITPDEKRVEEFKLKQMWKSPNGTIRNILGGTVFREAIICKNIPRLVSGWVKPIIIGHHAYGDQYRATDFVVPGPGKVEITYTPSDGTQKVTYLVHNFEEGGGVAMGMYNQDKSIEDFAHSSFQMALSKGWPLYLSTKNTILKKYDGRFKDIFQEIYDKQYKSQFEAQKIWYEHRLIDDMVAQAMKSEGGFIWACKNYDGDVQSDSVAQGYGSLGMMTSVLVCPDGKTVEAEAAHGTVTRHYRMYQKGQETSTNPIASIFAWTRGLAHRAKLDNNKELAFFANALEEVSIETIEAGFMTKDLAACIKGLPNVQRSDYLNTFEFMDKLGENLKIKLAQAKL
#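 IDH1-R132H (0.5 ug/mL dispensed) in pH 7.5 Tris buffer was preincubated 30 min with compound, then given a substrate mix of 0.016 mM NADPH and 2 mM alpha-KG for 80 min at room temperature; remaining NADPH was read by diaphorase/resazurin fluorescence.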
# Abeta yeast res – compounds reversing amyloid beta toxicity in yeast; yeast expressing A-beta42, growth rescue, OD600, 48 h; response scale: 0% DMSO, 100% iron-clioquinol control; Potency, µM (top dose mostly 46.1 µM), hits mostly activators; 410,000 compounds, 0.063% hits; AID 1347071; also: potency is read from the fitted curve at half-maximal effect; nearly all actives have a fitted effect of over 55% in size
#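 Growth rescue measured by 600 nm absorbance after 48 h yeast culture at 30 C with compound. Values normalized between DMSO and an equimolar ferric chloride plus clioquinol control.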
# aSyn rescue – rescues yeast growth from alpha-synuclein toxicity; AID 652106; 370,000 compounds, 0.14% hits; Potency, µM (highest dose often 46.1 µM), for the others: at the top dose growth rescue (activation), usual class: activators; Yeast expressing alpha-synuclein, growth rescue, BacTiter-Glo, 24 h; also: potency is read from the fitted curve at half-maximal effect; % of control where 0% means no effect; nearly all actives have a fitted effect of over 65% in size
#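 Galactose-induced alpha-syn yeast (OD600=0.02, raffinose-pregrown) + pinned cpd, 24 hr, 30 deg C; growth by BacTiter-Glo luminescence. Growth restoration scores as activation.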
# TDP-43 yeast inh – TDP-43 toxicity inhibition in yeast; AID 652104; Potency, µM (titrated, usually from 46.1 µM), for the others: at the top dose growth rescue (activation), most hits filed as activators; TDP-43 expressing yeast growth rescue, BacTiter-Glo, 24 h; 410,000 compounds, 1.8% hits; also: potency is read from the fitted curve at half-maximal effect; % of control where 0% means no effect; nearly all actives have a fitted effect of over 50% in size
#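 Luminescence from BacTiter-Glo reports growth of TDP-43-expressing yeast after 24 hr at 30 deg C with compound. Cells were raffinose-pregrown to mid-log, then seeded in galactose medium at OD600=0.02.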
# * hit, by the source's call; i = inactive; ? = inconclusive; nt = no result shown; ! = repeats disagree. Only some compounds are listed: those with a hit (about 2% of all), similar ones and a draw of the others. Unless noted, calls follow the shape of the dose curve; as a rule, active = well fitted curve in the direction sought with a large enough effect; inconclusive = small, poorly fitted or top-dose-only effect, or another doubt; inactive = no such curve, though single readings can be large; an effect the other way counts as inactive or inconclusive.
SMILES,FUS suppressor,LDHA inh,IDH1 R132H inh,Abeta yeast res,aSyn rescue,TDP-43 yeast inh
Cc1ccc2ccc3cc(C(=O)Nc4ccc(C)c(F)c4)nc3c2[nH]1,i,-19,-4%,i,-24%,4µM*
O=C(O)c1cccc(COc2cccc3ccccc23)c1,i,1,14%,i,-52%,35µM*
COc1cc(OC)cc(C(=O)/C(=C/c2ccccn2)c2nc3ccccc3o2)c1,nt,9,nt,nt,nt,nt
Cc1ccccc1OCC(=O)Nc1ccccc1NC(=O)c1ccco1,i,-8,22%,i,7%,6%
CCCC(C)NC(=O)c1ccc(OC)c(S(=O)(=O)NCC)c1 (configuration not stated),nt,-3,nt,nt,nt,nt
Cc1cccc(-n2c(=O)c3ccccc3n(Cc3ccccc3)c2=O)c1,i,-1,6%,i,nt,22µM*
COc1ccc(Cn2c(=O)sc3ccccc3c2=O)cc1,i,-4,-2%,i,?,11µM*
Cc1ccc(C)c(N2CCN(S(=O)(=O)c3cc(C(=O)Nc4ccccc4C(F)(F)F)ccc3F)CC2)c1,i,-1,-6%,4µM*,nt,?
OC(c1ccccc1)c1nc(/C=C/c2ccccc2)cs1 (configuration not stated),i,1,nt,i,25%,14µM*
CC1=C(c2ccc(C(C)C)cc2)S(=O)(=O)N=C1N1CCC(C(=O)NC2CCCC2)CC1,nt,1,nt,nt,nt,nt
COC(=O)[C@@]12CCCN1[C@H](c1ccc(-c3ccccc3)cc1)[C@H]1C(=O)N(C)C(=O)[C@H]12,i,-4,-1%,i,9%,-1%
COC(=O)c1sccc1NC(=O)Nc1ccccc1Cl,i,1,3%,i,-10%,11µM*
CCOc1ccc(S(=O)(=O)Nc2cc(SCC(=O)O)c(O)c3ccccc23)cc1,i,11,6%,i,-10%,17%
COc1cccc(NC(=O)Nc2ccccc2SC)c1,i,0,10%,i,-9%,20µM*
O=C(NCCc1ccccc1)C1C(=O)Nc2ccccc2C(=O)N1C1CCCCC1 (configuration not stated),i,-2,nt,i,13µM*,?
COc1ccc(F)cc1-c1cc(NC(C)=O)c2ncc(-c3cccc(C(F)(F)F)c3)n2c1,?,2,nt,?,?,22µM*
COc1ccc(OCCn2c(=O)sc3ccccc32)cc1,i,-4,0%,i,25µM*,16µM*
CCc1ccc(NCc2cc(=O)n3[nH]c(-c4ccccc4)nc3n2)cc1,nt,10,nt,nt,nt,nt
Cc1cccc(-c2nc3n(CC(=O)N4CCC(C)CC4)c(C)cc(=O)n3n2)c1,nt,7,nt,nt,nt,nt
CCCCNc1nc(-c2ccc(N(CC)S(C)(=O)=O)cc2)cs1,nt,5,nt,nt,nt,nt
C=CCn1c(O)c(N=NC(=S)Nc2ccc(OC)cc2)c2ccccc21,i,-6,14%,i,-10%,?
CSc1nc2ccc(NS(=O)(=O)c3ccccc3F)cc2s1,i,-4,9%,i,0%,16%
CCCCCc1ccc(NC(=O)O[C@@H]2CC[C@@]34CCCN3C(=O)CCC[C@H]4C2)cc1,22µM*,nt,nt,nt,nt,nt
CCOC(=O)c1cnc2c(OC)cccc2c1Nc1ccccc1,nt,2,nt,nt,nt,nt
O=C1c2cccnc2-c2ncccc21,i,-5,6%,i,-12%,2%
SMILES,FUS suppressor,LDHA inh,IDH1 R132H inh,Abeta yeast res,aSyn rescue,TDP-43 yeast inh
COc1ccc(Nc2nc(N3CCOCC3)nc(N3CCOCC3)n2)cc1Cl,i,-8,-7%,i,4%,16µM*
Cc1ccc(S(=O)(=O)Cc2nc(-c3ccc(C(=O)NCCN4CCCCCC4)cc3)oc2C)cc1,nt,-1,nt,nt,nt,nt
CCc1ccc(NC(=O)CS(=O)CC(=O)Nc2ccc(-n3cnnn3)c(C)c2)cc1 (configuration not stated),i,-32*,-10%,i,-6%,-10%
COc1cccc(NC(=O)N2CCN(c3cccc(C)c3C)CC2)c1,i,-1,6%,i,0%,13µM*
Cc1ccc(S(=O)(=O)Cc2ccc(C(=O)N3CCN(c4cccc(C)c4C)CC3)o2)cc1,?,3,13%,i,13%,22µM*
COc1ccc(OC)c(NC(=O)c2ccc(NC(C)=O)cc2)c1,i,0,0%,i,2%,-5%
COc1cc(OC)c(C(=O)O/N=C(\N)c2ccc(C)cc2)cc1OC,i,5,4%,i,-18%,11µM*
COc1ccc(OCCOC(=O)c2ccc3c(c2)NC(=O)CS3)cc1,nt,4,nt,nt,nt,nt
CC1=Nc2cc(C(=O)O)ccc2Sc2c(C)ccc(C)c21,i,-7,-10%,i,7%,25µM*
COc1ccc2c(=O)c(Oc3ccccc3OC)c(C)oc2c1,nt,-16,nt,nt,nt,nt
Cc1ccc(S(=O)(=O)Nc2cc(C)cc(CCNC=O)c2C)cc1,nt,0,4%,i,2%,-2%
O=C(C1CCCCC1)N1C[C@@H](n2cc(-c3ccc(F)cc3)nn2)[C@H](O)C[C@@H]1c1ccc(Cl)cc1,i,2,-2%,i,2%,22µM*
NC(=O)COc1ccc(C2CC(=O)Nc3nc(N4CCCCC4)sc32)cc1 (configuration not stated),nt,125,nt,nt,nt,nt
CCOC(=O)/C=C/c1cccc(C(C)=O)c1,nt,-2,nt,nt,nt,nt
N/C(=N\OC(=O)CCCOc1ccc(Cl)cc1Cl)c1ccccn1,i,-8,5%,i,2%,14µM*
Cn1c(=O)[nH]c(=O)c2c1nc(N1CCN(Cc3ccc(F)cc3)CC1)n2Cc1ccccc1,nt,0,nt,nt,nt,nt
Cn1cc(C(=O)CCl)c2ccccc21,i,-4,-3%,i,-22%,16µM*
COc1ccc2[nH]c3c(c2c1)CCN1C(=O)C(CC(=O)NCCC2=CCCCC2)C[C@H](C(=O)N(C(C)C)C(C)C)[C@@]31C (some centres not stated),?,4,-16%,i,-5%,?
CCN(C(=O)[C@@H]1CCCN1C(=O)c1cccs1)c1nc2cc(Cl)ccc2s1,i,-7,5%,i,3%,13µM*

# Screens: PubChem BioAssay, National Center for Advancing Translational Sciences (NCATS)
